Assay outcomes (PubChem BioAssay)
CHX counter: Cycloheximide Counterscreen for Small Molecule Inhibitors of Shiga Toxin. cell reporter, cycloheximide protein synthesis inhibition counterscreen. max response, %. actives 12% (n = 300,000). AID 2314, 2010; in the data active = max response mostly above about 13%, no sharp cut-off; inactive = mostly below about 14%; note: read at 38.3 µM for the half of the compounds with a filed dose; 0% is about no effect
Pf growth 96h: Primary qHTS for delayed death inhibitors of the malarial parasite plastid, 96 hour incubation; P. falciparum luciferase reporter growth, 96 h; Potency, µM (doses to about 28.7 µM), without a hit: top-dose activity change, negative = inhibition, actives largely listed as inhibitors; actives 6.9% (n = 320,000); AID 504834, 2011; note: potency is the fitted concentration of half-maximal effect; % is set by controls: 0 for no effect and ±100 for the full control effect
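Delayed-death screen, second-generation endpoint: infected erythrocytes, 2% hematocrit, 0.05% parasitemia final; 96 hours at 37 C, 5% CO2; luciferase detection reagent; luminescence decrease equals reduced growth.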
Shiga toxin inh: A qHTS for Small Molecule Inhibitors of Shiga Toxin; Vero cells, Shiga toxin protein synthesis inhibition reporter; inhibition, % at 38.7 µM; actives 9.2% (n = 290,000); in the data active = inhibition mostly above about 28%, no sharp cut-off; inactive = mostly below about 43%; note: 0% is about no effect
Pf growth 48h: Primary qHTS for delayed death inhibitors of the malarial parasite plastid, 48 hour incubation; actives 5.9% (n = 310,000); P. falciparum luciferase growth in erythrocytes, 48 h; Potency, µM (titrated, usually from 28.7 µM), without a hit: top-dose activity change, negative = inhibition, usual class: inhibitors; note: potency is the fitted concentration of half-maximal effect; % is set by controls: 0 for no effect and ±100 for the full control effect
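Luminescence readout; reporter = integrated firefly luciferase in P. falciparum. RBC culture at 2% hematocrit, 0.1% parasitemia final, 37 C/5% CO2; decreased signal taken as growth inhibition.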
* = called active by the depositor; u = inconclusive; x = no result shown; + = active, no number; [ ] = dose if it differs, or a comment. Sampled rows, rich in hits. Any-hit rate of the full collection: about 21%. Unless noted, calls come from the whole dose curve; as a rule, active = well fitted inhibition curve with a large enough effect; inconclusive = small, poorly fitted or top-dose-only effect, or another doubt; inactive = no such curve, though single readings can be large or run the other way.

SMILES | CHX counter | Pf growth 96h | Shiga toxin inh | Pf growth 48h
COc1ccc(-c2cn3nc(C)c(C)nc3n2)cc1OC | x | 268.2% | x | 129.4%
NC(=O)C1(N2CCCCC2)CCN(C(=O)Nc2ccccc2C(F)(F)F)CC1 | -1.9 | 1.65µM* | -7.0 | 5.3%
Cc1ccc(S(=O)(=O)Nc2ncc(C(F)(F)F)cc2Cl)cc1 | -2.1 | 10.9% | 14.8 | 13.5%
COc1ccc(Cl)cc1/C=C/c1ccc2cccc(O)c2n1 | 46.0* | 7.1% | 73.0* | x
CCN[C@@H]1CN(CCCOC)S(=O)(=O)c2sc(S(N)(=O)=O)cc21 | x | 0.9%[12.8 µM] | x | -10.0%[12.8 µM]
Cn1c(CCN2CCOCC2)nc2cc(NC(=O)COc3ccccc3)ccc21 | -0.1 | 4.4% | 17.8 | -9.8%
COc1ccccc1Oc1coc2cc(OCC(N)=O)ccc2c1=O | -0.8 | 4.4% | -3.8 | -27.6%
COc1ccc(N2CCN(c3nc(Cl)nc(Nc4ccc(F)cc4)n3)CC2)cc1 | 0.9 | -4.9% | -6.2 | -12.9%
COc1cccc(-n2cc3c(=O)n(C)c(=O)n(C)c3c2)c1 | 23.8* | 12.1%[5.75 µM] | 87.5 | -82.0%
CC(C)CNC(=O)C(=O)NCC1CCCN1S(=O)(=O)c1cccs1 (stereo unspecified) | x | 7.6% | x | u
CC(=O)Nc1ccc2c(c1)nc(CN1CCCC1)n2C | -0.5 | x | -13.0 | 1.8%
Nc1[nH]nc2c1NN(c1ccc(Cl)cc1Cl)N2 | 48.3* | 163.5% | 82.5* | 150.1%
COc1ccc(C(=O)NCCSCc2ccccc2)cc1OC | 6.3 | -25.7% | 34.1 | -8.4%
Cn1c(=O)[nH]c(=O)c2c1nc(N(CCO)Cc1ccccc1)n2CCCc1ccccc1 | -9.9 | u | -14.2 | x
COc1ccc(C(=O)NCCSc2ccccc2)cc1OC | 32.9* | 32.1%[5.75 µM] | 64.1* | 82.7%
COc1ccc(/C=N/Nc2nc(C)cc(=O)[nH]2)cc1OC | -2.1 | u | -4.7 | u
CSc1ccccc1C(=O)C1CCCN(Cc2cccc(C)n2)C1 (stereo unspecified) | -1.8 | -5.1% | -8.3 | u
c1ccc2cc(OCCCn3ccnc3)ccc2c1 | 16.7* | u | 17.4 | u
N=C1/C(=C\c2ccc(OC(=O)c3ccccc3Cl)cc2)C(=O)N=C2SC(N3CCOCC3)=NN12 | 24.3* | 0.2% | 58.0* | 12.2%
CCN(CC(=O)Nc1ccc(S(=O)(=O)N2CCCC2)cc1)Cc1ccccc1 | x | u | x | 13.1µM*
Cc1cccc(C(=O)NNC(=O)c2ccccc2C)c1 | 14.1 | 97.0% | 23.5 | 42.8%
O=C(NCC1CCN(Cc2ccc(Cl)cc2)CC1)C1CCCN(c2ncnc3c2nc2n3CCCCC2)C1 (stereo unspecified) | -1.5 | 2.7% | 12.7 | 11.7µM*
Cc1cc(-c2cn3ccccc3n2)c(C)n1-c1ccccc1 | 48.1* | u | 64.3* | -57.7%
COc1ccc(NC(=O)CC2C(=O)N(Cc3cccs3)C(=S)N2C(C)C)cc1 (stereo unspecified) | 12.6 | 29.4%[5.75 µM] | 17.6 | 2.62µM*
COc1ccc(-c2c(C3C4C=CCCC4(C)C(=O)N3Cc3ccccc3)ccc3ccccc23)cc1 (stereo unspecified) | 102.8* | x | + | x
SMILES | CHX counter | Pf growth 96h | Shiga toxin inh | Pf growth 48h
O=C(COC(=O)c1ccco1)Nc1ccc2c(c1)OCCO2 | 56.2* | -15.3% | 79.3* | 0.2%
Cc1nc(-c2c(-c3ccc(O)cc3O)noc2C(F)(F)F)cs1 | 10.9 | x | 28.5 | u
CCCC(C)C1(CC)C(=O)NC(=Nc2ccccc2OC)NC1=O (stereo unspecified) | 5.6 | 10.4µM* | 20.0 | -1.8%
c1ccc2cc(CN3CCOCC3)ccc2c1 | 2.5 | 7.3% | 8.4 | 5.4%
Cc1ccc2nc(NC(=O)C3CC3C)sc2c1 (stereo unspecified) | 37.4* | 138.6% | 94.3* | 134.7%
Fc1cc(NCc2ccccc2)nc(NCc2ccccc2)n1 | 53.4* | u | 59.6* | 28.5%
CC1CN(c2ccc(NC(=O)c3ccco3)cc2C(=O)O)CC(C)O1 (stereo unspecified) | -2.6 | -1.2% | -4.1 | 1.4%
O=C1CCCN1c1ccc(N2CCCC2=O)cc1 | -1.0 | 2.08µM* | -4.2 | 14.4%
Cc1cc2[nH]c(=O)c(=O)[nH]c2cc1S(=O)(=O)NCc1ccc(Cl)cc1 | -1.4 | 13.1µM* | -2.4 | -4.8%
O=C(CN1CCCCC1)Nc1ccccc1 | -0.9 | 57.5% | -23.2 | x
Cc1c2cnn(CC(=O)NC3CCCC3)c(=O)c2c(C)n1Cc1ccccc1 | 28.9* | 21.4% | 76.9* | 54.9%
CCn1c(SCc2ccccc2)nnc1C1CCCCC1 | -0.3 | 9.28µM* | -27.9 | u
Nc1nc(N2C(=O)C3CC=CCC3C2=O)nn1-c1ccccc1 (stereo unspecified) | -2.1 | 2.94µM* | -2.4 | u
CC1(C)Cc2c(sc3nc(=S)[nH]c(N)c23)CO1 | -3.3 | u | -5.4 | -39.5%
O=C(Nc1ncc(Cc2cccc(C(F)(F)F)c2)s1)C1CCCO1 (stereo unspecified) | 34.3* | 3.6% | 35.0* | 96.7%
Cc1nn(CC(N)=O)c(=O)c2ccccc12 | -1.8 | 2.08µM* | -13.8 | u
COc1ccc(-c2nc3cccc(C)n3c2NCC2CCCO2)cc1O (stereo unspecified) | 8.1* | 45.6% | 45.5* | 21.6%
CN(CC(=O)Nc1ccccc1Cl)C(=O)COC(=O)Cc1ccc(F)cc1 | -2.2 | 40.6% | 7.2 | 35.0%
CN1CCC(=O)N([C@H](CO)c2ccccc2)CC1 | 18.1* | 53.6% | 15.3 | 11.3%
COc1ccc(/C=C/C(=O)c2ccc(C(=O)/C=C/c3ccc(OC)c(OC)c3)cc2)cc1OC | 27.9* | u | 20.0 | u
O=C1CCN(S(=O)(=O)c2ccc(Cl)cc2)CCN1 | -1.4 | 1.4% | 15.8 | 10.9%
CCN(CC)CCNC(=O)c1ccc(NC(=O)c2cccc(S(=O)(=O)Nc3ccc(C)cc3)c2)cc1 | 2.9 | 1.17µM* | -5.6 | 0.37µM*
Cc1ccc(C(=O)Nc2ccc3c(c2)nc2n3CCSC2)cc1 | 30.7* | x | 52.5 | 5.1%
CCN(CC)CCNC(=O)c1ccc(NC(=O)/C=C/c2cc(OC)c(OC)c(OC)c2)cc1 | -2.4 | u | -6.2 | 5.22µM*
COC(=O)c1ccc(/C=C/C(=O)O)cc1 | -0.6 | 83.6% | -0.7 | 33.6%
SMILES | CHX counter | Pf growth 96h | Shiga toxin inh | Pf growth 48h
CSc1cccc(NC(=O)CNS(=O)(=O)c2ccccc2)c1 | 13.1 | 22.6% | -3.2 | -9.6%
Nc1cc2nc3ccccc3oc-2cc1=O | 28.1* | 4.65µM* | 41.6* | 4.65µM*
CCN1CCN(CCC(=O)Nc2cc(OC)cc(OC)c2)CC1 | -5.1 | u | -11.4 | u
COC(=O)c1cn(NC(=O)C2CCC(C(C)(C)C)CC2)c(=O)c2ccccc12 (stereo unspecified) | -2.8 | 4.15µM* | -4.3 | 15.7%
O=c1c2ccccc2nc(/C=C/c2ccccc2)n1-c1ccc(O)cc1 | -7.1 | u | 34.4 | 12.2%[0.00184 µM]
CC(C)[C@H](NC(=O)[C@H](CC(=O)O)NC(=O)[C@H](Cc1ccccc1)NC(=O)[C@@H](C)NC(=O)[C@@H](N)Cc1ccc(O)cc1)C(=O)N[C@H](C(=O)NCC(N)=O)C(C)C | -0.7 | x | 11.5 | x
Cc1cccc(C(=O)Nc2cccc(Br)c2)c1[N+](=O)[O-] | 9.3* | 44.0% | 6.9 | 5.0%
O=C(COc1ccccc1)Nc1ccc(N2CCCCC2)cc1 | x | 21.0% | x | 0.0%
